“And” between values parts separate entries of the source, which are not always exact repeats. Identical values can stand only once. The panel holds about 83,000 compounds, 20% with a hit somewhere; the sample as a whole holds those more often.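 Values shown are percent growth following 48 h exposure of cells in 96-well plates to a single concentration of compound; below 10 was considered active.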 The source made the active and inactive calls.

Consider three compounds from PubChem BioAssay (NCI).

For this experiment, the system named is MDA-MB-468 breast. Put plainly: NCI-60 one-dose screen, 48 h (100 = growth as untreated, 0 = no growth, -100 = all killed). Conditions: 10 µM unless noted.
`Nc1ccc(O)c(C(=O)O)c1`: the growth was 73.1% (inactive) and 9.23% (active) and 98.8% (inactive).

As to `CCOC(=O)c1sc(/N=C2\NC(=O)/C(=C/c3ccc(N4CCN(C)CC4)cc3)S2)nc1C`, the growth was 111% (inactive).

`O=C1Cc2c(sc3c(F)cccc23)C(c2ccccc2[N+](=O)[O-])N1` (stereo not drawn): the growth is 86.9% (inactive).
